# Laboratory results as given in PubChem BioAssay AID777 (Sanford-Burnham Center for Chemical Genomics, 2007).
# Hit rate of the full screen: of about 96,000 compounds, about 19,000 (20%) were called active. These entries were drawn from the full list. Values without a mark were called inactive.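 Rule for the calls: active = blocking of liver enzyme CYP2C9 beyond about 50% at 5 µM (limit read from the data); inactive = the rest.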
# Target: Cytochrome P450 2C9 (Homo sapiens) (UniProt P11712)
# Test: blockers of cytochrome P450 2C9 activity – biochemical, luminescence, ADME assay, primary screen (AID 777)
# Details: CYP2C9 Supersomes, luciferin-H conversion, at 5 µM, stronger effect = higher value
# Chain of Cytochrome P450 2C9 (Homo sapiens) (P11712 whole entry, looked up): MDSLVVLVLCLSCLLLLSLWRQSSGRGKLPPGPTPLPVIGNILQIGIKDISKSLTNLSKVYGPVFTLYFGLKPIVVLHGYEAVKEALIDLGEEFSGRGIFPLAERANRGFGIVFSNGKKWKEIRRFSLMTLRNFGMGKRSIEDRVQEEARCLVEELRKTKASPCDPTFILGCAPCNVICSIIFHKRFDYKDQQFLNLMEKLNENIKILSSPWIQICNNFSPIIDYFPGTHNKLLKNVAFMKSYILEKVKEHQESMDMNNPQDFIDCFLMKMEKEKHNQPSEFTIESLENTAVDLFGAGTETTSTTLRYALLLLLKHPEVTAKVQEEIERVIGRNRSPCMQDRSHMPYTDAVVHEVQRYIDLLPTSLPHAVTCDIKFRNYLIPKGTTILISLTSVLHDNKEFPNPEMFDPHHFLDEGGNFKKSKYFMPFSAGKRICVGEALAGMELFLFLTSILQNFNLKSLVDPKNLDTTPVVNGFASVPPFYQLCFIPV
row,SMILES,inhibition
1,Cc1nnc(SCC(=O)N(C(C)C)C(C)C)nc1C,-18.5%
2,CCOC(=O)C1=C(CN2CCc3ccccc32)NC(=O)NC1c1cccc([N+](=O)[O-])c1 (configuration not stated),25.1%
3,CCNc1nc(SCCOc2ccccc2)nc(N(C)C)n1,-4.3%
4,CC1=C(C(N)=O)C(c2sccc2C)n2nnnc2N1 (configuration not stated),-4.8%
5,Cc1cc(C)c2[nH]c(=O)c(C(c3nnnn3Cc3ccc4c(c3)OCO4)N3CCCC3)cc2c1 (configuration not stated),86.7% (active)
6,Cc1ccc(C(=O)N2CCN(C(=O)N3CCOCC3)CC2)cc1,11.5%
7,COc1ccc2[nH]c(C)c(CCN(Cc3cccs3)C(=S)Nc3ccccc3OC)c2c1,43.2%
8,Cn1c(=O)n(CCc2ccccc2)c(=O)c2c1nc1n2CCCN1c1ccccc1,14.3%
9,CCOc1ccc2nc(NCCNS(=O)(=O)c3ccccc3)c(C#N)cc2c1,22.2%
10,CCc1ccc(-c2nnn(Cc3nn[nH]n3)n2)cc1,23.5%
11,Cn1c(Cn2nnc3ccccc32)nnc1SCC(=O)c1ccccc1F,28.6%
12,O=c1oc2c(CN3CCCCC3)c(O)ccc2c2c1CCCCC2,-13.6%
13,CC(=O)OCc1cc2cc(C)ccc2[nH]c1=O,-8%
14,O=C(C(NS(=O)(=O)c1cccc2nsnc12)c1ccccc1)N1CCN(c2ccccc2)CC1 (configuration not stated),97.4% (active)
15,N#C/C(=C(/O)Cc1cccc2ccccc12)c1nc2ccccc2s1,76.6% (active)
16,COC(=O)c1ccc(NC(=O)Nc2ccc(C)cc2)cc1,34.6%
17,COc1ccc(C(=O)NCCc2ccc(S(N)(=O)=O)cc2)cc1OC,-6.7%
18,Cc1cc(C)nc(SCc2nnc(SCC(=O)OC3CCCCC3)o2)n1,7%
19,COc1ccc(C(=O)Nc2ccc(S(=O)(=O)NC(C)C)cc2)cc1,34.1%
20,COc1ccc(NS(=O)(=O)c2ccc(NC(=O)C(C)(C(F)(F)F)C(F)(F)F)cc2)nn1,12.4%
21,CSc1ccc(NC(=O)N2CC(C)OC(C)C2)cc1 (configuration not stated),2.1%
22,Nc1c(-c2ccc(F)cc2)cnn1C1CCS(=O)(=O)C1 (configuration not stated),-14.9%
23,COc1ccc(C2C(C#N)=C(N)Oc3n[nH]c(C)c32)cc1CN1CCN(c2ccc(F)cc2)CC1 (configuration not stated),28%
24,O=C(c1ccc2c(c1)OCCO2)C1CCN(S(=O)(=O)c2cccc(F)c2)CC1,-18.3%
25,O=C(NC(=O)c1ccc(Cl)c(Cl)c1)OC1CCS(=O)(=O)C1 (configuration not stated),-16.4%

row,SMILES,inhibition
1,CCCC(=O)Nc1ccc2c(c1)nc1n2CCSC1,3.2%
2,CC1CC(C)CN(CC(=O)Nc2ccc(S(N)(=O)=O)cc2)C1 (configuration not stated),15.7%
3,CS(=O)(=O)N(CC(O)Cn1c2ccccc2c2ccccc21)c1cccc2ccccc12 (configuration not stated),99.6% (active)
4,CCCOC(=O)c1[nH]c2c(c1C)C(=O)CC(c1cc(OC)c(OC)c(OC)c1)C2 (configuration not stated),66.2% (active)
5,CCCc1cc(-c2n[nH]c(=S)n2Cc2ccccc2)cs1,38.6%
6,COc1ccc(COC(=O)c2n[nH]c3ccccc23)cc1F,54.1% (active)
7,CCOC(=O)CSc1ncc(-c2cccc(Cl)c2)cn1,14.2%
8,O=C(CN1CCN(S(=O)(=O)c2ccc3ccccc3c2)CC1)NC(=O)NC1CCCCC1,-18.3%
9,C=C(Br)CN1CCN(CC(=C)Br)CC1,-1.7%
10,COC(=O)/C(=C\Nc1ccccc1)NC(=O)c1ccc(Cl)cc1Cl,33.9%
11,CC(C)CC(=O)N/C(N)=N/c1nc2ccccc2s1,27.6%
12,Cc1ccc(S(=O)(=O)N(CC(=O)N/N=C/c2ccc(F)cc2)c2cccc3cccnc23)cc1,9.7%
13,O=C(Nc1ccccc1N1CCN(c2ccccc2)CC1)c1cccc(F)c1,81.1% (active)
14,CCC(C)(C(=O)NC1CCCCC1)N(C)C(=O)c1ccc2c(c1)OCO2 (configuration not stated),-1.7%
15,N#CC1=C(N)Oc2cc(O)ccc2C1C1CCCCC1 (configuration not stated),44.8%
16,COc1ccc(OCC(=O)OCCN(C)C)cc1,-12.1%
17,CC(=O)Nc1cccc(NC(=O)c2c(-c3ccccc3)noc2C)c1,74.3% (active)
18,Cc1noc(C)c1S(=O)(=O)N(CC(=O)NCc1ccc(Cl)cc1)c1ccc2c(c1)OCO2,68.9% (active)
19,COCCn1c(C)cc(C(=O)CSc2ncnc3sc4c(c23)CCC4)c1C,-41.7%
20,O=C(CSc1nnc2scc(-c3ccc(F)cc3)n12)NCc1ccco1,55% (active)
21,O=C(CNC(=O)OCc1ccccc1)Oc1cc2oc(=O)cc(-c3ccccc3)c2cc1Cl,75.7% (active)
22,O=P(c1cccs1)(c1cccs1)c1cccs1,12.7%
23,O=C(Cn1ccc([N+](=O)[O-])n1)NCc1cccs1,-1.6%
24,CC(=O)Nc1ccc(S(=O)(=O)Nc2ccc(N3CCOCC3)c(F)c2)cc1,50% (active)
25,Cc1ccc2nc(SCc3nnc(-c4ccccc4[N+](=O)[O-])o3)c(C#N)cc2c1,20%

row,SMILES,inhibition
1,Cc1cc(Nc2ccccc2)n(CCC#N)n1,-12.2%
2,CCOC(=O)C1CCc2nc3ccccc3c(=O)n21 (configuration not stated),3.3%
3,CC1=C(C)CC(C(=O)NNC(=O)c2ccccc2O)C(C(=O)O)C1 (configuration not stated),21.8%
4,O=C(Nc1cc(C(F)(F)F)ccc1Cl)c1cc2nc3c(c(C(F)(F)F)n2n1)CCCC3,-42.8%
5,C=CCn1c(SCc2nnc(-c3ccccc3)o2)nnc1C(O)c1ccccc1 (configuration not stated),59% (active)
6,CCC(C)NC(=O)CCCc1ccccc1 (configuration not stated),-17.4%
7,O=C(CSc1nnc(-c2cccs2)n1-c1ccccc1)NCc1ccco1,70.7% (active)
8,O=C(O)c1ccc(NC(=O)C2CCCCC2)cc1,-25.8%
9,CCN(CC)S(=O)(=O)c1cc([N+](=O)[O-])ccc1NNC(=O)Nc1ccccc1,25.7%
10,Cc1cccc(-n2nc3c(c2NC(=O)c2ccc(Br)o2)CSC3)c1C,72.3% (active)
11,CS(=O)(=O)c1ccc2nc(NC(=O)C3C4C=CC(C4)C3C(=O)O)sc2c1 (configuration not stated),-5.4%
12,Cc1ccc(S(=O)(=O)N/N=C\c2cc3c(cc2[N+](=O)[O-])OCO3)cc1,-13%
13,COc1ccc(C2CC(c3ccc(Cl)cc3Cl)Nc3nc(N)nn32)cc1OC (configuration not stated),9.8%
14,O=C(NCCCCCCCCCNC(=O)C(F)(F)F)C(F)(F)F,11.2%
15,COC(=O)c1sccc1N/N=C(\C)c1ccc(F)c(Cl)c1,9.3%
16,Cc1nn(CC(=O)Nc2ccc3c(c2)nc(CN2CCCCC2)n3C)c(=O)c2ccccc12,16.1%
17,COc1ccc(-c2nc(SCC(=O)N3CCOCC3)n[nH]2)cc1,-9.6%
18,COc1ccc(C2CC(c3ccccc3)Nc3ncnn32)cc1 (configuration not stated),23.9%
19,CC(CCO)Nc1nc2c([nH]1)c(=O)n(C)c(=O)n2C (configuration not stated),19.8%
20,O=C(CCC(=O)OCC(F)(F)C(F)F)NCc1ccccc1,4.8%
21,O=C(C1CCN(S(=O)(=O)c2cccs2)CC1)N1CCCCCC1,34.9%
22,CC(C)N(c1ccccc1)c1ncnc(NCCC(=O)O)c1[N+](=O)[O-],-1.4%
23,CCOC(=O)c1cccc(NC(=O)CCc2c(C)nc3ncnn3c2C)c1,15.2%
24,CC(C)[C@H](NC(=O)Nc1ccc(S(N)(=O)=O)cc1)C(=O)O,-7.3%
25,CC(C)(C)C(=O)c1cnc(Nc2ccccc2)s1,33.1%

row,SMILES,inhibition
1,COC(=O)c1sc2ncccc2c1OCc1ccc(Cl)cc1Cl,9.3%
2,COc1ccc(S(=O)(=O)N2CCOCC2)cc1C(=O)Nc1nc2ccccc2s1,-3.9%
3,COC(=O)c1ccc(NC(=O)CSc2nnc(-c3ccncc3)n2C)cc1,57.2% (active)
4,O=C(Nc1cccc2ncccc12)C(Cl)(Cl)Cl,49.6%
5,COC(=O)Cn1c2ccc(C)cc2c2nc(C)sc21,22.4%
6,O=C(O)c1ccc(F)c(S(=O)(=O)Nc2ccccc2)c1,17%
7,COc1ccc(C(=O)Nc2ccc3c(c2)OCO3)cc1OC,1.7%
8,CCCc1nnc(NC(=O)CN2C(=O)c3ccccc3S2(=O)=O)s1,9.5%
9,O=[N+]([O-])c1ccc(NCCCN2CCOCC2)c(Cl)c1,6.4%
10,CCOc1ccc(/C(O)=C2/C(=O)C(=O)N(Cc3cccnc3)C2c2ccc(N(C)C)cc2)c(C)c1 (configuration not stated),20.8%
11,CCCOc1ccccc1C1CC(=O)Nc2cc3c(cc21)OCO3 (configuration not stated),94.4% (active)
12,O=C(/C=C/c1ccco1)Nc1ccc(Oc2ccccc2)cc1,11.5%
13,COc1ccc(CN2CN(C(C)C)CSC2=S)cc1,34%
14,Cc1ccc(NC2(C#N)C(=O)Nc3ccccc32)cc1 (configuration not stated),-24.6%
15,CCOC(=O)c1sc(/N=C/Nc2nc(C)c(C(=O)OCC)s2)nc1C,29.2%
16,Cc1ccc(-c2nnn(CC(=O)N(CCO)C(C(=O)NC(C)(C)C)c3ccncc3)n2)cc1 (configuration not stated),76.1% (active)
17,COc1ccc2c(c1)SC(C)CC2=O (configuration not stated),12.7%
18,CC(CC(=O)Nc1cc(C(F)(F)F)ccc1Cl)c1ccccc1 (configuration not stated),-141%
19,Cn1c(=O)c2c(nc(NCCc3ccccc3)n2Cc2ccccc2)n(C)c1=O,5.6%
20,CCOC(=O)c1[nH]c(C)c(C(=O)OCC(=O)N2c3ccccc3CC2C)c1C (configuration not stated),10.7%
21,CC(C)C(NC(=O)OCc1ccccc1)C(=O)OCC(=O)N1C(C)CCCC1C (configuration not stated),1.2%
22,COC(=O)[C@H](Cc1ccccc1)NC(=O)N1CC(C)OC(C)C1 (some centres not stated),4.3%
